“And” between values parts separate entries of the source, which are not always exact repeats. Equal values may be shown once. Inconclusive results are not listed. A call without a number means that no potency is given here. The source made the active and inactive calls. Unless noted, calls come from the whole dose curve. Bridge positions count the residues as written; N and C are the ends. Square brackets hold non-standard residues; d marks the D form. Peptide text beside a SMILES is read from it. hArg = N=C(N)NCCCC[C@H](N)C(=O)O; Mpa = O=C(O)CCS
Tests used:
[1] = qHTS for Inhibitors of the Functional Ribonucleoprotein Complex (vRNP) of Lassa (LASV) Arenavirus: LASV Primary Screen - GLuc reporter signal (AID 1347082; calls by dose curve; tested in HEK293 reporter line; note: nearly all actives have a fitted effect of over 60% in size)
[2] = qHTS for Inhibitors of the Functional Ribonucleoprotein Complex (vRNP) of Lassa (LASV) Arenavirus: Viability assay - alamar blue signal for LASV Primary Screen (AID 1347083; calls by dose curve; tested in HEK293 reporter line; note: nearly all actives have a fitted effect of over 80% in size)
[3] = qHTS for Inhibitors of the Functional Ribonucleoprotein Complex (vRNP) of Lymphocytic Choriomeningitis Arenaviruses (LCMV): Viability assay - alamar blue signal for LCMV Primary Screen (AID 1347085; calls by dose curve; tested in HEK293 reporter line; note: nearly all actives have a fitted effect of over 80% in size)
[4] = biological target: Nucleoprotein (Lymphocytic choriomeningitis virus (strain Armstrong)) (UniProt P09992); test: qHTS for Inhibitors of the Functional Ribonucleoprotein Complex (vRNP) of Lymphocytic Choriomeningitis Arenaviruses (LCMV): LCMV Primary Screen - GLuc reporter signal (AID 1347086); note: nearly all actives have a fitted effect of over 70% in size
Nucleoprotein (Lymphocytic choriomeningitis virus (strain Armstrong)), sequence (P09992 whole entry, looked up): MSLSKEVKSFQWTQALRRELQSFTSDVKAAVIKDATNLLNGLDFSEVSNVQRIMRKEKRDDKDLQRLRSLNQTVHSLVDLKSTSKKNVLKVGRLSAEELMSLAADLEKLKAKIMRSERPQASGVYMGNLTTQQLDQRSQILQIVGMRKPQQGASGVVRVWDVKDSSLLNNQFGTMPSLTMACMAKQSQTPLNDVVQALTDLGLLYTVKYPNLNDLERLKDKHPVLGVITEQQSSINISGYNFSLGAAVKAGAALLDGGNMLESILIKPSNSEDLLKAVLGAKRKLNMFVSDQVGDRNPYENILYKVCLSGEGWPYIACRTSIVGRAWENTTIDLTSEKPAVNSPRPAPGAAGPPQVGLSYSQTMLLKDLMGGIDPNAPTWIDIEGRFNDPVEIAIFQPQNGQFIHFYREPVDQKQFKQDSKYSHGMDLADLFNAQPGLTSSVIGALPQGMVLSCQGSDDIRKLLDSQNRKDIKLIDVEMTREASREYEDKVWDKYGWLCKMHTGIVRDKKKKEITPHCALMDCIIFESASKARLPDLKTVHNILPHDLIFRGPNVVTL
Potency is the fitted concentration of half-maximal effect.

SMILES: O=C(NCCCN1CCOCC1)c1ccc(Cl)cc1
- Potency [1]: inactive
- Potency [2]: inactive
- Potency [3]: inactive
- Potency [4]: inactive

SMILES: Nc1c2c(nc3ccccc13)CCCC2O (centres undefined)
- Potency [1]: inactive
- Potency [2]: inactive
- Potency [3]: inactive
- Potency [4]: inactive

SMILES: CCN(CC)CCOC(=O)C1(c2ccccc2)CCCC1
- Potency [1]: inactive
- Potency [2]: inactive
- Potency [3]: inactive
- Potency [4]: inactive

SMILES: CN(C)C(=O)Nc1ccc(Cl)c(Cl)c1
- Potency [1]: inactive
- Potency [2]: inactive
- Potency [3]: inactive
- Potency [4]: inactive

SMILES: CCc1nnc(NS(=O)(=O)c2ccc(N)cc2)s1
- Potency [1]: inactive
- Potency [2]: inactive
- Potency [3]: inactive
- Potency [4]: inactive

SMILES: CCOC(=O)OCC/C(SC(=O)OCC)=C(\C)N(C=O)Cc1cnc(C)nc1N
- Potency [1]: inactive
- Potency [2]: inactive
- Potency [3]: inactive
- Potency [4]: inactive

SMILES: COC(=O)c1cc(S(N)(=O)=O)ccc1OC
- Potency [1]: inactive
- Potency [2]: inactive
- Potency [3]: inactive
- Potency [4]: inactive

SMILES: N=C(N)c1ccc(OCCCOc2ccc(C(=N)N)cc2)cc1
- Potency [1]: inactive
- Potency [2]: inactive
- Potency [3]: inactive
- Potency [4]: inactive

SMILES: C[C@H](O)C(=O)Nc1c(I)c(C(=O)NC(CO)CO)c(I)c(C(=O)NC(CO)CO)c1I
- Potency [1]: inactive
- Potency [2]: inactive
- Potency [3]: inactive
- Potency [4]: inactive

SMILES: CCOC(=O)c1cccc(N)c1
- Potency [1]: inactive
- Potency [2]: inactive
- Potency [3]: inactive
- Potency [4]: inactive

SMILES: CCC(=O)c1ccc2c(c1)N(CCCN(C)C)c1ccccc1S2
- Potency [1]: inactive
- Potency [2]: inactive
- Potency [3]: inactive
- Potency [4]: inactive

SMILES: CC(C)(C)NCC(O)COc1cccc2c1CCC(=O)N2 (centres undefined)
- Potency [1]: inactive
- Potency [2]: inactive
- Potency [3]: inactive
- Potency [4]: inactive

SMILES: CCN[C@H]1C[C@H](C)S(=O)(=O)c2sc(S(N)(=O)=O)cc21
- Potency [1]: inactive
- Potency [2]: inactive
- Potency [3]: inactive
- Potency [4]: inactive

SMILES: O=c1[nH]c2cc(C(F)(F)F)c(N3CCOCC3)cc2n(CP(=O)(O)O)c1=O
- Potency [1]: inactive
- Potency [2]: inactive
- Potency [3]: inactive
- Potency [4]: inactive

SMILES: Oc1ccc(/C=C/c2cc(O)cc(O)c2)cc1
- Potency [1]: inactive
- Potency [2]: inactive
- Potency [3]: inactive
- Potency [4]: inactive

SMILES: NC(=O)[C@@H]1CSSCCC(=O)N[C@@H](CCCCN=C(N)N)C(=O)NCC(=O)N[C@@H](CC(=O)O)C(=O)N[C@@H](Cc2c[nH]c3ccccc23)C(=O)N2CCC[C@H]2C(=O)N1 ([Mpa][hArg]GDWPC-NH2; disulfide 1-7)
- Potency [1]: inactive
- Potency [2]: inactive
- Potency [3]: inactive
- Potency [4]: inactive

SMILES: C[C@H]1[C@H]2CC[C@H]3[C@@H]4CC=C5C[C@@H](N(C)C)CC[C@]5(C)[C@H]4CC[C@]23CN1C
- Potency [1]: inactive
- Potency [2]: inactive
- Potency [3]: inactive
- Potency [4]: inactive

SMILES: CCOc1ccc(C(=O)OCCN(CC)CC)cc1
- Potency [1]: inactive
- Potency [2]: inactive
- Potency [3]: inactive
- Potency [4]: inactive

SMILES: CNC(=O)c1cnn(-c2nc(N)c3ncn([C@@H]4O[C@H](CO)[C@@H](O)[C@H]4O)c3n2)c1
- Potency [1]: inactive
- Potency [2]: inactive
- Potency [3]: inactive
- Potency [4]: inactive

SMILES: CO/N=C(/C(=O)N[C@@H]1C(=O)N2C(C(=O)O)=C(Cn3nnc(C)n3)CS[C@H]12)c1csc(N)n1
- Potency [1]: inactive
- Potency [2]: inactive
- Potency [3]: inactive
- Potency [4]: inactive

SMILES: O=C(O)COC(=O)Cc1ccccc1Nc1c(Cl)cccc1Cl
- Potency [1]: inactive
- Potency [2]: inactive
- Potency [3]: inactive
- Potency [4]: inactive

SMILES: Cn1cc(C(=O)[C@@H]2CCc3nc[nH]c3C2)c2ccccc21
- Potency [1]: inactive
- Potency [2]: inactive
- Potency [3]: inactive
- Potency [4]: inactive

SMILES: CCC(C(=O)OCCN1CCOC(c2ccccc2)C1C)c1ccccc1 (centres undefined)
- Potency [1]: inactive
- Potency [2]: inactive
- Potency [3]: inactive
- Potency [4]: inactive

SMILES: CC1=C(CC(=O)O)c2cc(F)ccc2/C1=C\c1ccc(S(C)(=O)=O)cc1
- Potency [1]: inactive
- Potency [2]: inactive
- Potency [3]: inactive
- Potency [4]: inactive

SMILES: CCCCCC(=O)O[C@]1(C(C)=O)CC[C@H]2[C@@H]3CCC4=CC(=O)CC[C@]4(C)[C@H]3CC[C@@]21C
- Potency [1]: inactive
- Potency [2]: inactive
- Potency [3]: inactive
- Potency [4]: inactive

SMILES: O=C(CCCN1CCC(O)(c2cccc(C(F)(F)F)c2)CC1)c1ccc(F)cc1
- Potency [1]: inactive
- Potency [2]: inactive
- Potency [3]: inactive
- Potency [4]: inactive

SMILES: CCOC(=O)[C@H](CCc1ccccc1)N[C@@H](C)C(=O)N1C(=O)N(C)C[C@H]1C(=O)O
- Potency [1]: inactive
- Potency [2]: inactive
- Potency [3]: inactive
- Potency [4]: inactive

SMILES: CN(C)C(=O)CNC(=O)Cc1ccccc1
- Potency [1]: inactive
- Potency [2]: inactive
- Potency [3]: inactive
- Potency [4]: inactive

SMILES: CC(C)CCCC(C)N (centres undefined)
- Potency [1]: inactive
- Potency [2]: inactive
- Potency [3]: inactive
- Potency [4]: inactive

SMILES: COc1ccc(C(Cl)=C(c2ccc(OC)cc2)c2ccc(OC)cc2)cc1
- Potency [1]: inactive
- Potency [2]: inactive
- Potency [3]: inactive
- Potency [4]: inactive

SMILES: C#Cc1ccc(-c2ccccc2F)cc1
- Potency [1]: inactive
- Potency [2]: inactive
- Potency [3]: inactive
- Potency [4]: inactive

SMILES: CCCCC1C(=O)N(c2ccccc2)N(c2ccc(O)cc2)C1=O (centres undefined)
- Potency [1]: inactive
- Potency [2]: inactive
- Potency [3]: inactive
- Potency [4]: inactive

SMILES: CC1(C)[C@@H](OC(=O)CCC(=O)O)CC[C@]2(C)[C@H]3C(=O)C=C4[C@@H]5C[C@@](C)(C(=O)O)CC[C@]5(C)CC[C@@]4(C)[C@]3(C)CC[C@@H]12
- Potency [1]: inactive
- Potency [2]: inactive
- Potency [3]: inactive
- Potency [4]: inactive

SMILES: NC1(c2ccc(-c3nc4ccn5c(=O)[nH]nc5c4cc3-c3ccccc3)cc2)CCC1
- Potency [1]: 19.3 µM (active)
- Potency [2]: 2.73 µM (active) and 5.62 µM (active)
- Potency [3]: 3.85 µM (active)
- Potency [4]: 3.06 µM (active)

SMILES: Cc1ccc2c(c1)c1c3n2CCNC3CCC1 (centres undefined)
- Potency [1]: inactive
- Potency [2]: inactive
- Potency [3]: inactive
- Potency [4]: inactive

SMILES: NC(=O)CC[C@@H](N)C(=O)O
- Potency [1]: inactive
- Potency [2]: inactive
- Potency [3]: inactive
- Potency [4]: inactive

SMILES: O=C(O)CCC(=O)c1ccc(-c2ccccc2)cc1
- Potency [1]: inactive
- Potency [2]: inactive
- Potency [3]: inactive
- Potency [4]: inactive

SMILES: CC(=O)OCC(=O)[C@@]1(O)CC[C@H]2[C@@H]3CCC4=CC(=O)C=C[C@]4(C)[C@H]3[C@@H](O)C[C@@]21C
- Potency [1]: inactive
- Potency [2]: inactive
- Potency [3]: inactive
- Potency [4]: inactive

SMILES: O=C1Nc2cc(Cl)ccc2Oc2ccccc21
- Potency [1]: inactive
- Potency [2]: inactive
- Potency [3]: inactive
- Potency [4]: inactive

SMILES: CCOC(=O)[C@H](CCc1ccccc1)N[C@H]1CS[C@H](c2cccs2)CN(CC(=O)O)C1=O
- Potency [1]: inactive
- Potency [2]: inactive
- Potency [3]: inactive
- Potency [4]: inactive

SMILES: O=C(COc1ccc(Cl)cc1)N1CCN(Cc2ccc3c(c2)OCO3)CC1
- Potency [1]: inactive
- Potency [2]: inactive
- Potency [3]: inactive
- Potency [4]: inactive

SMILES: C[C@]1(Cn2ccnn2)[C@H](C(=O)O)N2C(=O)C[C@H]2S1(=O)=O
- Potency [1]: inactive
- Potency [2]: inactive
- Potency [3]: inactive
- Potency [4]: inactive

SMILES: O=C(CCC1CCN(Cc2ccccc2)CC1)c1ccc2c(c1)NCCCC2
- Potency [1]: inactive
- Potency [2]: inactive
- Potency [3]: inactive
- Potency [4]: inactive

SMILES: CCN1CCCC(OC(=O)C(c2ccccc2)c2ccccc2)C1 (centres undefined)
- Potency [1]: inactive
- Potency [2]: inactive
- Potency [3]: inactive
- Potency [4]: inactive

SMILES: NCCc1ccc(O)c(O)c1
- Potency [1]: inactive
- Potency [2]: inactive
- Potency [3]: inactive
- Potency [4]: inactive

SMILES: N[C@@H](CSCCCO)C(=O)O
- Potency [1]: inactive
- Potency [2]: inactive
- Potency [3]: inactive
- Potency [4]: inactive

SMILES: C[C@]12CC[C@@H]3c4ccc(O)cc4CC[C@H]3[C@@H]1CC[C@@H]2OC(=O)CCC1CCCC1
- Potency [1]: inactive
- Potency [2]: inactive
- Potency [3]: inactive
- Potency [4]: inactive

SMILES: C(=C\c1ccccc1)/CN1CCN(C(c2ccccc2)c2ccccc2)CC1
- Potency [1]: inactive
- Potency [2]: inactive
- Potency [3]: inactive
- Potency [4]: inactive

SMILES: CC(=O)O[C@H]1C[C@@H]2CC[C@@H]3[C@H](CC[C@@]4(C)[C@H]3C[C@H]([N+]3(C)CCCCC3)[C@@H]4OC(C)=O)[C@@]2(C)C[C@@H]1N1CCCCC1
- Potency [1]: inactive
- Potency [2]: inactive
- Potency [3]: inactive
- Potency [4]: inactive

SMILES: CC[C@H](NC(C)C)[C@H](O)c1ccc(O)c2[nH]c(=O)ccc12
- Potency [1]: inactive
- Potency [2]: inactive
- Potency [3]: inactive
- Potency [4]: inactive

SMILES: CN(C)c1ccc(C(=C2C=CC(=[N+](C)C)C=C2)c2ccc(N(C)C)cc2)cc1
- Potency [1]: 1.22 µM (active)
- Potency [2]: 3.85 µM (active)
- Potency [3]: 5.62 µM (active) and 3.85 µM (active)
- Potency [4]: 1.53 µM (active)

Reference: PubChem BioAssay (NCATS)
